# Test results published in article PMC5540273 (PLoS ONE, 2017).
# Values joined by “and” are separate entries in the source; they are usually repeats but may differ in a detail not shown here. Identical values can stand only once. Like-named read-outs stand apart in the source and are kept apart here.
# What was measured:
# NDR1 = test system: T1, NDR1; settings: n = 1
# T1 construct: gene STK38
# NDR2 = settings: concentration: 1 μM, replicates: in singlicate; n = 1
# NEK10 = settings: n = 1
# NEK11 = settings: concentration: 1 μM, replicates: in singlicate; n = 1
# NEK1 = settings: concentration: 1 μM, replicates: in singlicate; n = 1
# NEK2 = settings: n = 1
# NEK3 = settings: n = 1
# NEK4 = settings: n = 1
# NEK5 = settings: n = 1
# NEK6 = settings: concentration: 1 μM, replicates: in singlicate; n = 1
# NEK7 = settings: n = 1
# NEK9 = settings: n = 1
# NIK = test system: T2, NIK; settings: n = 1
# T2 construct: gene MAP3K14
# NIM1 = test system: T3, NIM1; settings: n = 1
# T3 construct: gene MGC42105
# NLK = settings: n = 1
# OSR1 = test system: T4, OSR1; settings: n = 1
# T4 construct: gene OXSR1
# PAK1 = settings: n = 1
# PAK2 = settings: n = 1
# PAK3 = settings: n = 1
# PAK4 = settings: concentration: 1 μM, replicates: in singlicate; n = 1
# [1] = concentration: 1 μM, replicates: in singlicate
# [2] = concentration: 1 μM,replicates: in singlicate, 1 µM
# 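Also: KINOMEscan kinase panel screen.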
structure (smiles),measurement,setting,value
O=C(Nc1n[nH]c2nc(-c3nccs3)c(Br)cc12)C1CC1 [SB-742251],%Inh,NDR1; [1],0%
same,%Inh,NDR2,0%
same,%Inh,NEK10; [1],0%
same,%Inh,NEK11,48%
same,%Inh,NEK1,0%
same,%Inh,NEK2; [1],0%
same,%Inh,NEK3; [1],8%
same,%Inh,NEK4; [1],21%
same,%Inh,NEK5; [1],10%
same,%Inh,NEK6,0%
same,%Inh,NEK7; [1],0%
same,%Inh,NEK9; [1],0%
same,%Inh,NIK; [1],44%
same,%Inh,NIM1; [1],0%
same,%Inh,NLK; [1],0%
same,%Inh,OSR1; [1],7%
same,%Inh,PAK1; [1],2%
same,%Inh,PAK2; [1],16%
same,%Inh,PAK3; [1],20%
same,%Inh,PAK4,0%
Cc1cc(N2Cc3ccccc3C2)nc(Nc2ccc(S(=O)(=O)N3CCOCC3)cc2)n1.Cl [GSK1669917],%Inh,NDR1; [1],20%
same,%Inh,NDR2,0%
same,%Inh,NEK10; [1],0%
same,%Inh,NEK11,0%
same,%Inh,NEK1,0%
same,%Inh,NEK2; [1],0%
same,%Inh,NEK3; [1],0%
same,%Inh,NEK4; [1],9%
same,%Inh,NEK5; [1],23%
same,%Inh,NEK6,0%
same,%Inh,NEK7; [1],0%
same,%Inh,NEK9; [1],0%
same,%Inh,NIK; [1],0%
same,%Inh,NIM1; [1],6%
same,%Inh,NLK; [1],7%
same,%Inh,OSR1; [1],0%
same,%Inh,PAK1; [1],8%
same,%Inh,PAK2; [1],3%
same,%Inh,PAK3; [1],0%
same,%Inh,PAK4,0%
CSc1nn2c(=O)cc(N3CCOCC3)nc2n1Cc1cccc(C(F)(F)F)c1C [GSK2363608],%Inh,NDR1; [2],17% and 8%
same,%Inh,NDR2,0%
same,%Inh,NEK10; [2],8% and 28%
same,%Inh,NEK11,0%
same,%Inh,NEK1,0%
same,%Inh,NEK2; [2],100% and 1%
same,%Inh,NEK3; [2],14% and 3%
same,%Inh,NEK4; [2],0% and 16%
same,%Inh,NEK5; [2],23% and 0%
same,%Inh,NEK6,0%
same,%Inh,NEK7; [2],3% and 0%
same,%Inh,NEK9; [2],22% and 2%
same,%Inh,NIK; [2],0% and 6%
same,%Inh,NIM1; [2],2% and 12%
same,%Inh,NLK; [2],2% and 37%
same,%Inh,OSR1; [2],15% and 7%
same,%Inh,PAK1; [2],0% and 38%
same,%Inh,PAK2; [2],0% and 37%
same,%Inh,PAK3; [2],8% and 0%
same,%Inh,PAK4,0%
Nc1ncnc2[nH]c(-c3ccccc3)nc12 [AH5015],%Inh,NDR1; [1],0%
same,%Inh,NDR2,0%
same,%Inh,NEK10; [1],49%
same,%Inh,NEK11,71%
same,%Inh,NEK1,4%
same,%Inh,NEK2; [1],18%
same,%Inh,NEK3; [1],53%
same,%Inh,NEK4; [1],26%
same,%Inh,NEK5; [1],32%
same,%Inh,NEK6,0%
same,%Inh,NEK7; [1],7%
same,%Inh,NEK9; [1],1%
same,%Inh,NIK; [1],50%
same,%Inh,NIM1; [1],21%
same,%Inh,NLK; [1],0%
same,%Inh,OSR1; [1],17%
same,%Inh,PAK1; [1],30%
same,%Inh,PAK2; [1],48%
same,%Inh,PAK3; [1],100%
same,%Inh,PAK4,0%
Cc1cccc(-c2nc(-c3ccc(S(C)(=O)=O)cc3)sc2-c2ccnc(NCCc3ccccc3)c2)c1,%Inh,NDR1; [1],1%
same,%Inh,NDR2,0%
same,%Inh,NEK10; [1],14%
same,%Inh,NEK11,0%
same,%Inh,NEK1,0%
same,%Inh,NEK2; [1],0%
same,%Inh,NEK3; [1],30%
same,%Inh,NEK4; [1],0%
same,%Inh,NEK5; [1],2%
same,%Inh,NEK6,0%
same,%Inh,NEK7; [1],0%
same,%Inh,NEK9; [1],0%
same,%Inh,NIK; [1],0%
same,%Inh,NIM1; [1],0%
same,%Inh,NLK; [1],11%
same,%Inh,OSR1; [1],0%
same,%Inh,PAK1; [1],18%
same,%Inh,PAK2; [1],20%
same,%Inh,PAK3; [1],0%
same,%Inh,PAK4,1%
COc1ccc2nc(-c3cccc(C)n3)nc(Nc3ccncc3)c2c1 [GSK204919],%Inh,NDR1; [1],0%
same,%Inh,NDR2,0%
same,%Inh,NEK10; [1],3%
same,%Inh,NEK11,7%
same,%Inh,NEK1,0%
same,%Inh,NEK2; [1],0%
same,%Inh,NEK3; [1],0%
same,%Inh,NEK4; [1],11%
same,%Inh,NEK5; [1],17%
same,%Inh,NEK6,0%
same,%Inh,NEK7; [1],0%
same,%Inh,NEK9; [1],0%
same,%Inh,NIK; [1],0%
same,%Inh,NIM1; [1],0%
same,%Inh,NLK; [1],52%
same,%Inh,OSR1; [1],10%
same,%Inh,PAK1; [1],8%
same,%Inh,PAK2; [1],14%
same,%Inh,PAK3; [1],7%
same,%Inh,PAK4,0%
Cc1c(Cn2ccn3c(=O)cc(N4CCOCC4)nc23)cccc1C(F)(F)F [GSK2289044],%Inh,NDR1; [1],31%
same,%Inh,NDR2,0%
same,%Inh,NEK10; [1],0%
same,%Inh,NEK11,0%
same,%Inh,NEK1,0%
same,%Inh,NEK2; [1],8%
same,%Inh,NEK3; [1],0%
same,%Inh,NEK4; [1],0%
same,%Inh,NEK5; [1],2%
same,%Inh,NEK6,0%
same,%Inh,NEK7; [1],4%
same,%Inh,NEK9; [1],20%
same,%Inh,NIK; [1],0%
same,%Inh,NIM1; [1],7%
same,%Inh,NLK; [1],27%
same,%Inh,OSR1; [1],8%
same,%Inh,PAK1; [1],16%
same,%Inh,PAK2; [1],8%
same,%Inh,PAK3; [1],13%
same,%Inh,PAK4,0%
